Screening data deposited in PubChem BioAssay by University of Kansas High Throughput Screening Laboratory.
Pf apPOL inh: Pf-apPOL DNA polymerase inhibition; inhibition, % at 10 µM; Recombinant Pf-apPOL, molecular beacon fluorescence, 1.5 h; 210,000 compounds, 0.25% hits
mHTT-CaM PPI inh: disrupts binding of mutant huntingtin to calmodulin; P42858; AlphaScreen His-mHTT/GST-CaM binding, luminescence; inhibition, % at 15 µM; 190,000 compounds, 3.6% hits
Numbers stand for hits; n = inactive; x = no result shown. Only a selection was taken, and hits are over-represented in it overall. Rule as the data show it: active = inhibition above about 50%; inactive = the rest.

SMILES | Pf apPOL inh | mHTT-CaM PPI inh
O=C(Nc1ccc(Cl)c(Cl)c1)c1cc(S(=O)(=O)NCc2ccco2)ccc1F | n | 100
COc1ccccc1-c1nnc(NC(=O)COc2ccccc2)o1 | n | 77
Cc1c(C(=O)NCc2ccc(F)cc2)oc2ccc(S(=O)(=O)N3CCCCCC3)cc12 | 52 | n
COc1ccc(N=c2scc(-c3ccc(OC)cc3F)n2CCO)cc1 | n | n
COc1ccc(C2=NC(C(C)C)NC(c3ccccc3O)C2)cc1OC (centres undefined) | n | 78
COCCN=C1Nc2ccccc2NC12CCCN(C(=O)Cc1cccc(C)c1)C2 (centres undefined) | n | 52
OC(c1ccccn1)C1CCN(Cc2ccc(F)cc2Cl)CC1 (centres undefined) | n | n
COc1ccc2c(c1)NC1(CCN(C(=O)COc3cccc(C)c3)CC1)c1cccn1-2 | n | 85
O=C(Cc1ccccc1F)N1CCCn2nc(-c3ccc(Cl)cc3)cc2C1 | n | n
COc1cccc(C2Nc3ccc(C(C)=O)cc3C3C=CCC32)c1OC (centres undefined) | n | 64
CCOC(=O)c1cnc2nc(C)ccc2c1Nc1ccc(F)c(Cl)c1 | n | 68.0
O=C(CSCCCN1CCN(c2cccc(Cl)c2)CC1)NN=Cc1ccccc1 | n | x
CC1CCN(C(=O)c2ccc(OCC3CCCN(C(=O)c4cccc(F)c4)C3)cc2)CC1 (centres undefined) | n | n
CCCN1c2ccccc2-c2c(ssc2=S)C1(C)C | x | n
Cn1ccc2c(cc(C(=O)N3CCC(N4CCCCC4)CC3)n2C)c1=O | n | n
Cc1ccccc1CN1C(=O)/C(=C/C(=O)O)Sc2ccccc21 | n | n
CC(C)c1noc(C2CCCCN2Cc2cc(=O)n3ccccc3n2)n1 (centres undefined) | n | n
COc1ccc(NC(=O)c2csc(-c3ccc(C)n3C)n2)cc1 | n | 62
Cc1c(C)c2cc3c(-c4ccc(F)cc4)coc3cc2oc1=O | n | n
Cc1ccc(-c2c(C(=O)NCc3ccccc3)oc(=O)c3ccccc23)cc1 | n | n
Cc1cc(Cl)ccc1OC(C)C(=O)N1CCN(c2ccc([N+](=O)[O-])cc2)CC1 (centres undefined) | 55 | n
O=C(Nc1ccc2c(c1)OCO2)c1ccc(Br)cc1 | n | n
CN(C)C(CNC(=O)C(=O)Nc1ccc2c(c1)N(S(C)(=O)=O)CCC2)c1cccn1C (centres undefined) | n | n
O=[N+]([O-])c1cc2c(cc1C=Nc1ccc(Nc3ccccc3)cc1)OCO2 | n | 85
CC12CCC(=O)C=C1CCC1C3CCC(O)(C(=O)CO)C3(C)CC3OC312 (centres undefined) | n | x
SMILES | Pf apPOL inh | mHTT-CaM PPI inh
O=C(Nc1ccc(F)c(Cl)c1)N1CCC(n2c(-c3ccco3)nc3cccnc32)C1 (centres undefined) | n | n
Cc1ccc(C2=NN(C(=O)CN3CCC(C(N)=O)CC3)C(c3ccc(C)cc3)C2)cc1 (centres undefined) | n | 57
CCOc1ccc(N2CC(C(=O)Nc3ccc(C)c(C)c3)CC2=O)cc1 (centres undefined) | n | n
COc1cc2c(cc1OC)C(COc1ccc3c(C)cc(=O)oc3c1)N(C(=O)C=Cc1ccccc1)CC2 (centres undefined) | n | n
Cc1cc(C)c(C(=O)N2CCC(CC(=O)NC(C)CCc3ccccc3)CC2)[nH]1 (centres undefined) | n | n
Cc1c(Cl)c(C)c([N+](=O)[O-])c(O)c1C=Nc1cccc(O)c1 | n | 76
COC(=O)CNC(=O)N1CCC2(CC1)Nc1cc(F)ccc1-n1cccc12 | n | n
COc1ccc(-c2nnc(SCC(=O)N3CCN(C)CC3)nc2-c2ccc(OC)cc2)cc1 | 54 | n
CC(C)Oc1cccc(NC(=O)c2csnn2)c1 | n | x
COc1ccc(CNC(=O)c2cc3c(n2C)CCN(Cc2ccccc2)C3)cc1OC | n | n
CC(C)(C)Nc1nc(Cl)nc(Nc2cccc([N+](=O)[O-])c2)n1 | n | n
CN(C)c1ccc(C(=O)N2CCCC(c3ccnc(Nc4ccc(F)cc4)n3)C2)cc1 (centres undefined) | n | 88
CCn1c(CCNC(=O)c2ccccc2)nc2c(C)cccc2c1=O | n | n
COc1nccnc1N1CCC(NC(=O)Cc2c[nH]c3ccccc23)C1 (centres undefined) | n | n
Cc1nc(C)n(CC(=O)Nc2ccccc2F)c(=O)c1C | n | n
O=C1CS/C(=C\C(=O)c2ccc(Cl)cc2)N1 | n | n
N#CCC[C@H]1CC[C@]2(CCCN(Cc3ccc(Br)cc3)C2)O1 | n | 88.6
Cc1sc2nc(C)n(Cc3csc(-c4ccc(Cl)cc4)n3)c(=O)c2c1C | n | n
CCNC(=O)N1CC(C(=O)NC2CC2)C(c2ccccc2OC)C1 (centres undefined) | n | n
O=C(CSc1nnc(-c2ccco2)c(-c2ccco2)n1)Nc1cccc(C(=O)O)c1 | n | n
COc1cc2c(cc1OC)/C(=C/c1cc(OC)c(OC)c(OC)c1)C(=O)N2 | x | n
Cc1ccc(C)c(NC(=O)COc2ccc(Cl)cc2)c1 | n | n
Nc1ccc(C23CC4CC(CC(C4)C2)C3)cc1 | n | 58.5
O=S(=O)(Nc1nccs1)c1ccc(N=Cc2cc(Br)ccc2O)cc1 | n | 88
O=C1CC(N2C(=O)c3ccccc3C2=O)C2COC1O2 (centres undefined) | n | n
SMILES | Pf apPOL inh | mHTT-CaM PPI inh
Cc1ccc(CNc2ccc3c(c2)ncn3C)cc1 | n | n
O=C1NC(=Nc2ccc(F)cc2)S/C1=C/c1ccco1 | n | 68
Cc1ccccc1C1CCCN1C(=O)Cc1cccc(Cl)c1 (centres undefined) | n | n
O=C(Nc1cccc(Cl)c1)c1cccc(Cn2cncn2)c1 | n | n
N#CCC[C@@H]1CC[C@]2(CCCN(C(=O)c3ccco3)C2)O1 | n | 98.8
COc1ccc(C2=NN(C(=O)CN(C)C(C)=O)C(c3ccc(Cl)cc3)C2)cc1 (centres undefined) | n | n
COc1ccc(Cc2cnc(NC(=O)c3ccc(N4CCOCC4)c([N+](=O)[O-])c3)s2)cc1 | n | n
Cc1noc(C2CN(C(=O)c3cnccn3)CC23CCOCC3)n1 (centres undefined) | n | n
N#CC1=C(N)OC2=C(CC/C2=C\c2cccc(F)c2)C1c1cccc(F)c1 (centres undefined) | n | 94
